± gives the standard deviation of the averaged measurements.

Test in all cases: relative enzymatic activity vs untreated control (fraction); higher = less inhibition
What all share (conditions): 100 µM; incubation time: 2 h at 37 C

One experiment has as its system DNA gyrase. The procedure:
(§1)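 In vitro enzymatic inhibition assays (ProFoldin kits) for 12 purified essential E. coli enzymes or complexes, each treated with 218 active antibacterial compounds at 100 µM for 2 h at 37°C. Read-outs were fluorescence or absorbance (phosphate detection, dye binding), converted to activity via standard curves and expressed relative to untreated DMSO controls.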

Another experiment addresses DNA helicase (UniProt P0ACB1). The protocol:
as §1

Another experiment concerns the target DNA ligase (UniProt B1XA82). The procedure: as §1
In the next experiment the target is DNA polymerase (UniProt P10443). The protocol: as §1
The next experiment concerns the target DNA primase (UniProt P0ABS7). The procedure: as §1
For a further experiment, the target named is GlmU (UniProt A7ZTU1). The protocol:
as §1

Another experiment deals with Guanlyate kinase (UniProt Q0TBG1). The procedure: as §1
A further experiment concerns the target MurA (UniProt Q3YX52). The procedure:
as §1

A further experiment deals with T1, MurD (UniProt P14900).
T1 sequence (whole entry): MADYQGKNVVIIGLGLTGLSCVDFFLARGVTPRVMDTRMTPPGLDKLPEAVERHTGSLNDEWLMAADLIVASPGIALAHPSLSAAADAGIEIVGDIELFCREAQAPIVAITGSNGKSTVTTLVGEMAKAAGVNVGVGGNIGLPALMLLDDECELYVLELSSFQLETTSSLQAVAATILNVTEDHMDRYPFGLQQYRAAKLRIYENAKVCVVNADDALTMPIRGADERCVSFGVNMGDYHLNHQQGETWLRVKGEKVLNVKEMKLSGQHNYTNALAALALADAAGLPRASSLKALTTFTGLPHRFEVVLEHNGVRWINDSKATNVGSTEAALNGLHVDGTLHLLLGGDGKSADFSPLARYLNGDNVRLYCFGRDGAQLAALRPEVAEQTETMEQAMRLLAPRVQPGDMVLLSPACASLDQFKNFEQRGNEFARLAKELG
The protocol:
as §1

Another experiment deals with T2, MurF (UniProt P11880).
T2 sequence (whole entry): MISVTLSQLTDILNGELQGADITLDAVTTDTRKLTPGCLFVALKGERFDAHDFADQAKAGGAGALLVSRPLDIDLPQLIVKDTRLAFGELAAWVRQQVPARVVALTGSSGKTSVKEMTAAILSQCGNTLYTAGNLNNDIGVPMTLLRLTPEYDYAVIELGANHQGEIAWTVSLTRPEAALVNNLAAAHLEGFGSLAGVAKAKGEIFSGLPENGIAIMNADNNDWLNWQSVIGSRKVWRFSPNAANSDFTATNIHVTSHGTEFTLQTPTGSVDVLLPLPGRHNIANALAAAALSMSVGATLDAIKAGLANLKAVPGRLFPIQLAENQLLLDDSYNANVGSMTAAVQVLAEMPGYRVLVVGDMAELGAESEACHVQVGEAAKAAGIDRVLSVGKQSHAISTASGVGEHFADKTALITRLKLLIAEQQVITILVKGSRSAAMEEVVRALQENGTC
The protocol:
as §1

In a further experiment the test system is RNA polymerase. The procedure: as §1

Chain of DNA polymerase (P10443 whole entry): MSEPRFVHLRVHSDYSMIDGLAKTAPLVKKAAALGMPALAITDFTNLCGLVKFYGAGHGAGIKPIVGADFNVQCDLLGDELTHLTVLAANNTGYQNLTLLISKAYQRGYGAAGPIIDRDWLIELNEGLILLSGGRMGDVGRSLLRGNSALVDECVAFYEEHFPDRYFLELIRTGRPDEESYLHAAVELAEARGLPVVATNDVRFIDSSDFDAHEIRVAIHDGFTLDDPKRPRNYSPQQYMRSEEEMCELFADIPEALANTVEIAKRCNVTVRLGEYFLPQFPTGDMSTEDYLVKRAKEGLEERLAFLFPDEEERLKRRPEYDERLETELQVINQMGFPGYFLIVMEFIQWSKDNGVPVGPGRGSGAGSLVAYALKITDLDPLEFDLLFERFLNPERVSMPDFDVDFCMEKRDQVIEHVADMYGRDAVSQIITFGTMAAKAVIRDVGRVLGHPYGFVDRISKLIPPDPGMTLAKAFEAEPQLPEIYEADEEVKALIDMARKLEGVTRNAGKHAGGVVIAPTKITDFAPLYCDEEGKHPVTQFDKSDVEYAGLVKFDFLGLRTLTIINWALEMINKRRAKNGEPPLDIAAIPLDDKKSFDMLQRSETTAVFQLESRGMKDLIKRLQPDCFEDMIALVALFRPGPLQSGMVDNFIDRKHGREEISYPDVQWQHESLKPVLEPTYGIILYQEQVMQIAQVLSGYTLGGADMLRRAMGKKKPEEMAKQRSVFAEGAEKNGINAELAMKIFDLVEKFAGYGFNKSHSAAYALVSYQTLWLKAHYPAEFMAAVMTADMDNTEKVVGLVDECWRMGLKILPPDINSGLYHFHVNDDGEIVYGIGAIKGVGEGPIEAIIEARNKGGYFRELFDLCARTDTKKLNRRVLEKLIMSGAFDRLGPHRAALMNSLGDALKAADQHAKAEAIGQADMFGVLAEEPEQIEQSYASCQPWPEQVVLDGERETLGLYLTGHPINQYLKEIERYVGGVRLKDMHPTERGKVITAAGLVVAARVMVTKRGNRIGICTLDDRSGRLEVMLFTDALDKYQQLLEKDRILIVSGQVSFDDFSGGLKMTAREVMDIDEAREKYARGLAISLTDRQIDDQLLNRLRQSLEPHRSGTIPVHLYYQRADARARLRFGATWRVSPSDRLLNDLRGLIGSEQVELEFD
Chain of DNA ligase (B1XA82 whole entry): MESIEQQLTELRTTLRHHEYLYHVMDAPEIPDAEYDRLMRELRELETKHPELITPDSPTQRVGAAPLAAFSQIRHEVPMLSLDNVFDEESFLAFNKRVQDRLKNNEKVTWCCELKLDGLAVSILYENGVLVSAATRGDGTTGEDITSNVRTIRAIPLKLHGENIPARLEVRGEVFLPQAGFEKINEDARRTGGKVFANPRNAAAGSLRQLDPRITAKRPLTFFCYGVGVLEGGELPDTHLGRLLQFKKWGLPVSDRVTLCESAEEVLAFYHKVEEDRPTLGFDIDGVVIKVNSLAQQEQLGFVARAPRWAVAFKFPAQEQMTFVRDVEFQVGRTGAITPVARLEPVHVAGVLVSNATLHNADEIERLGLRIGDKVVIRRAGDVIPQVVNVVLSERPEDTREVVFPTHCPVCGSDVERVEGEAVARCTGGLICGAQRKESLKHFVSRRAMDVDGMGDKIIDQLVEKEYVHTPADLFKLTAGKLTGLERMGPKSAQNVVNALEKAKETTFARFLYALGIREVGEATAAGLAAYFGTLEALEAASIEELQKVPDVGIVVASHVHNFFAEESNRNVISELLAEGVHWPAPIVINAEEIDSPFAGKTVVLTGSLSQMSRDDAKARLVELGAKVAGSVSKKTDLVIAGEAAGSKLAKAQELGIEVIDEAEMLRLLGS
Chain of MurA (Q3YX52 whole entry): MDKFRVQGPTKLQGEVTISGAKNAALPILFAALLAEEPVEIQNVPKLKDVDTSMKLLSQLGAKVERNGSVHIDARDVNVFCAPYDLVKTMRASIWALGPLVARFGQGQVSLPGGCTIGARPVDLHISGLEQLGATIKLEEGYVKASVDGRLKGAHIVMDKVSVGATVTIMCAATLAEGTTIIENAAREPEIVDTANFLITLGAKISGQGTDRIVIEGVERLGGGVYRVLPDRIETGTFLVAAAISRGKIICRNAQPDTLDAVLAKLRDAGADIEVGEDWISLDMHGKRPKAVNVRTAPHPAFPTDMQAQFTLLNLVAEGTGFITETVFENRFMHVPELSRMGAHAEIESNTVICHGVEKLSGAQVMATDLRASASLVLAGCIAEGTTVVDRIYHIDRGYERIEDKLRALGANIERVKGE
Chain of GlmU (A7ZTU1 whole entry, looked up): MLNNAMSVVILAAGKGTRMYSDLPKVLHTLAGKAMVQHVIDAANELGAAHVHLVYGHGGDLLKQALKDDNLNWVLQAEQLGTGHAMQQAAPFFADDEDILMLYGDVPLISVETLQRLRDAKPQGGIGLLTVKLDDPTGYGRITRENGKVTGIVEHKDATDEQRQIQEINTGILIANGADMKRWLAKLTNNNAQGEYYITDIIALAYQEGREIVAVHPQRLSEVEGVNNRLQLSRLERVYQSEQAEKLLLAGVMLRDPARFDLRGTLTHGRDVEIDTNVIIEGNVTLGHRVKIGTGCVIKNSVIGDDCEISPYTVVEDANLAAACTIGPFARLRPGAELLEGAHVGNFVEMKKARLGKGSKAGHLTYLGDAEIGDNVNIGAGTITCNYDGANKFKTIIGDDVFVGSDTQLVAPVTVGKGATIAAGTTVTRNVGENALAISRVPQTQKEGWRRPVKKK
Chain of DNA primase (P0ABS7 whole entry): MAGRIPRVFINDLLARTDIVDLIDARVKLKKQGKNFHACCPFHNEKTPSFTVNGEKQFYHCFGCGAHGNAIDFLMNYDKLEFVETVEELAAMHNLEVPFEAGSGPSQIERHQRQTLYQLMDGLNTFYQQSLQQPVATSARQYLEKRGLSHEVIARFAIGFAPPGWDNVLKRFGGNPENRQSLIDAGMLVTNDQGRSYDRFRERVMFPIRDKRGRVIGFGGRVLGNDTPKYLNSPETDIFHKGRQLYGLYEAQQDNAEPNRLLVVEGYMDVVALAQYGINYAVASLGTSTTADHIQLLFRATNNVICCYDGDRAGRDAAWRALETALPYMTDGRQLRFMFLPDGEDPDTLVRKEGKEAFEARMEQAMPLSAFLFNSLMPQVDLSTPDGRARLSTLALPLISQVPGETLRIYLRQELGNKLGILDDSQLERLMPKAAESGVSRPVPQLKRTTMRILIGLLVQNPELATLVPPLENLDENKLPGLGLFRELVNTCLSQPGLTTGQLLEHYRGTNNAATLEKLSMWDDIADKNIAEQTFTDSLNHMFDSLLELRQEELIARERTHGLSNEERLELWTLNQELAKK
Chain of Guanlyate kinase (Q0TBG1 whole entry): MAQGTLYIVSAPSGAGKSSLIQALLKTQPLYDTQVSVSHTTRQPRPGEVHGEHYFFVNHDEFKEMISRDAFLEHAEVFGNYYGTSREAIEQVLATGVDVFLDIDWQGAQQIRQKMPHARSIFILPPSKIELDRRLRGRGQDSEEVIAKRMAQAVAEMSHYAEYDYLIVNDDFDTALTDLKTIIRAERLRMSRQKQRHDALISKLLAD
Chain of DNA helicase (P0ACB1 whole entry): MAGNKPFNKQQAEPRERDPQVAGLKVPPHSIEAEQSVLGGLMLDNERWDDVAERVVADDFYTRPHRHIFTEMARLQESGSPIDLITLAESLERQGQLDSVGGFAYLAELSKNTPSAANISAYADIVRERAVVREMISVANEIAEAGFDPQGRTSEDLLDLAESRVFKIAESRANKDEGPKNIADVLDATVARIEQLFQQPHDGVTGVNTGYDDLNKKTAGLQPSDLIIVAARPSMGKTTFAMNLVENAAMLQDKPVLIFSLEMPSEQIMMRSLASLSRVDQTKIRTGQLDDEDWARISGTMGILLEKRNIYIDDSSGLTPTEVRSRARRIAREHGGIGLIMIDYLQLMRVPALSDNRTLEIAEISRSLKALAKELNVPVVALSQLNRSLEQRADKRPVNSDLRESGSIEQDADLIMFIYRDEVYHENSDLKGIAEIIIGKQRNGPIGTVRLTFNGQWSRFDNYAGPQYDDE

As to `NC(C(=O)NC1C(=O)N2C(C(=O)O)=C(Cl)CSC12)c1ccccc1` (centres undefined), the relative enzymatic activity with DNA gyrase worked out at 1.09 ± 0.06; in the experiment with DNA helicase, 0.441 ± 0.046; with DNA ligase, 1.07 ± 0.039; with DNA polymerase, 1.38 ± 0.51; with DNA primase it was 0.74 ± 0.23; in the experiment with GlmU, 0.982 ± 0.015. The relative enzymatic activity with Guanlyate kinase was 1.04 ± 0.088; with MurA, 0.0755 ± 0.013; in the experiment with MurD, 0.58 ± 0.4; in the experiment with MurF it was 0.945 ± 0.26; in the experiment on RNA polymerase, 0.971 ± 0.085.
`NC(=O)[C@@H]1C(=O)C[C@@H]2C[C@@H]3Cc4cccc(O)c4C(=O)[C@@H]3C(=O)[C@]2(O)C1=O`: the relative enzymatic activity is 1.02 ± 0.18 in the experiment on DNA gyrase; 0.519 ± 0.062 in the experiment with DNA helicase; 0.963 ± 0.042 in the experiment with DNA ligase; 0.976 ± 0.11 with DNA polymerase; 0.822 ± 0.017 in the experiment with DNA primase; 1.08 ± 0.021 with GlmU. Besides, the relative enzymatic activity in the experiment with Guanlyate kinase turned out to be 0.796 ± 0.086; with MurA, 0.328 ± 0.11; with MurD, 0.62 ± 0.39; in the experiment with MurF, 1.01 ± 0.2; with RNA polymerase, 0.715 ± 0.048.
With `CO/N=C1\CN(c2nc3c(cc2F)c(=O)c(C(=O)O)cn3C2CC2)C[C@@H]1CN`, the relative enzymatic activity in the experiment on DNA gyrase came out at 0.0916 ± 0.13; in the experiment with DNA helicase it was 0.4747 ± 0.0033; with DNA ligase, 0.891 ± 0.14; in the experiment with DNA polymerase, 0.53 ± 0.72; in the experiment with DNA primase, 0.751 ± 0.05; with GlmU, 0.979 ± 0.019. For the same molecule, the relative enzymatic activity with Guanlyate kinase was 0.738 ± 0.26; with MurA, 0.631 ± 0.21; with MurD it was 0.572 ± 0.38; in the experiment with MurF, 0.964 ± 0.17; in the experiment on RNA polymerase, 0.807 ± 0.074.
As for `CC[C@H]1OC(=O)[C@H](C)[C@@H](O[C@H]2C[C@@](C)(OC)[C@@H](O)[C@H](C)O2)[C@H](C)[C@@H](O[C@@H]2O[C@H](C)C[C@H](N(C)C)[C@H]2O)[C@](C)(O)C[C@@H](C)CN(C)[C@H](C)[C@@H](O)[C@]1(C)O`, the relative enzymatic activity was found to be 0.608 ± 0.34 in the experiment on DNA gyrase; 0.527 ± 0.072 with DNA helicase; 0.871 ± 0.086 with DNA ligase; 1.04 ± 0.12 in the experiment with DNA polymerase; 0.836 ± 0.027 with DNA primase; 0.99 ± 0.031 in the experiment with GlmU. Further, the relative enzymatic activity with Guanlyate kinase worked out at 0.865 ± 0.079; in the experiment with MurA, 0.746 ± 0.079; in the experiment with MurD, 0.58 ± 0.37; with MurF, 0.95 ± 0.23; with RNA polymerase it was 0.897 ± 0.19.
As to `COc1ccc(Cc2cnc(N)nc2N)cc1OC`, the relative enzymatic activity in the experiment with DNA gyrase was 0.752 ± 0.41; with DNA helicase, 0.508 ± 0.059; with DNA ligase, 1.55 ± 0.21; with DNA polymerase, 1.21 ± 0.22; with DNA primase, 0.74 ± 0.24; with GlmU, 1.019 ± 0.0077. In addition, the relative enzymatic activity with Guanlyate kinase came out at 0.993 ± 0.039; in the experiment with MurA, 0.74 ± 0.026; with MurD it was 0.583 ± 0.39; with MurF it was 0.946 ± 0.2; with RNA polymerase, 0.9567 ± 0.0054.
Take `CC(C)(O/N=C(\C(=O)N[C@@H]1C(=O)N2C(C(=O)O)=C(C[n+]3ccccc3)CS[C@H]12)c1csc(N)n1)C(=O)O`: the relative enzymatic activity with DNA gyrase was found to be 0.662 ± 0.56; in the experiment with DNA helicase, 0.577 ± 0.24; with DNA ligase, 0.86 ± 0.088; with DNA polymerase, 1.1 ± 0.22; in the experiment with DNA primase it was 0.791 ± 0.01; with GlmU, 1.01 ± 0.032. The relative enzymatic activity in the experiment with Guanlyate kinase turned out to be 0.94 ± 0.075; with MurA it was 0.0696 ± 0.019; in the experiment with MurD, 0.613 ± 0.43; with MurF, 0.935 ± 0.24; in the experiment on RNA polymerase, 0.829 ± 0.16.
Regarding `NC[C@H]1O[C@H](O[C@H]2[C@H](O)[C@@H](O[C@H]3O[C@H](CO)[C@@H](O)[C@H](N)[C@H]3O)[C@H](N)C[C@@H]2N)[C@H](N)C[C@@H]1O`, the relative enzymatic activity in the experiment on DNA gyrase was 0.902 ± 0.18; with DNA helicase, 0.378 ± 0.22; in the experiment with DNA ligase, 0.91 ± 0.034; with DNA polymerase it was 1.19 ± 0.21; with DNA primase, 0.572 ± 0.14; with GlmU, 1.02 ± 0.033. The relative enzymatic activity in the experiment with Guanlyate kinase was 0.443 ± 0.1; with MurA, 0.747 ± 0.093; with MurD, 0.609 ± 0.42; in the experiment with MurF, 0.956 ± 0.23; in the experiment on RNA polymerase it was 0.906 ± 0.048.
As to `CNC1C(OC2C(OC3C(O)C(O)C(NC(=N)N)C(O)C3NC(=N)N)OC(C)C2(O)CO)OC(CO)C(O)C1O.O=S(=O)(O)O` (centres undefined), the relative enzymatic activity in the experiment with DNA gyrase turned out to be 0.78 ± 0.53; in the experiment with DNA helicase it was 0.565 ± 0.13; with DNA ligase, 1.11 ± 0.19; with DNA polymerase, 1.38 ± 0.47; in the experiment with DNA primase it was 0.716 ± 0.22; in the experiment with GlmU it was 0.982 ± 0.09. Also, the relative enzymatic activity with Guanlyate kinase was found to be 1.02 ± 0.063; with MurA, 0.635 ± 0.0086; with MurD it was 0.65 ± 0.44; with MurF, 0.944 ± 0.15; with RNA polymerase it was 0.953 ± 0.083.
For the molecule `CON=C(C(=O)N[C@@H]1C(=O)N2C(C(=O)OCOC(=O)C(C)(C)C)=C(C=Cc3scnc3C)CS[C@H]12)c1csc(N)n1`, the relative enzymatic activity in the experiment on DNA gyrase is 0.622 ± 0.19; in the experiment with DNA helicase, 0.322 ± 0.0034; with DNA ligase, 0.899 ± 0.1; in the experiment with DNA polymerase it was 0.496 ± 0.7; with DNA primase, 0.83003 ± 0.00016; with GlmU it was 0.838 ± 0.01. Besides, the relative enzymatic activity in the experiment with Guanlyate kinase was determined as 0.842 ± 0.11; with MurA, 0.335 ± 0.12; with MurD it was 0.147 ± 0.21; with MurF, 0.855 ± 0.25; in the experiment with RNA polymerase, 0.945 ± 0.2.

Values taken from the supplement of paper PMC9446081.
